# TLR9-MyD88 inh = blocks human TLR9 binding to MyD88. CHO BLA complementation TLR9-MyD88, CCF4 FRET ratio. AID 504734. 0.21% of 340,000 active. inhibition, % at 4.98 µM. Q9NR96+Q99836;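 active means inhibition above the mean over all tested compounds plus 3 SD, cut at about 21% in these data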;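 further: 0% = DMSO only wells and 100% = clavulanate BLA inhibitor control wells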
# NTR1 agonist = activates human neurotensin receptor 1 | P30989 | NTR1-U2OS beta-arrestin-GFP spot imaging, agonist mode | activation, % at 20 µM | 0.17% of 330,000 active | AID 493036;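 active means activation at or above 40% of the spot to cytoplasm intensity ratio, with at least 20 cells analyzed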;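 further: 0% = DMSO without peptide and 100% = 100 nM NTR1 peptide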
# Beta2AR agonist = human beta-2 adrenergic receptor agonism by FAP; P07550; Am2.2-beta2AR cells, FAP receptor internalization, flow cytometry; response, % (concentration not given with the values); 0.43% of 340,000 active;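 active means response above a set limit, near 3 SD of response in nonfluorescent compounds, cut at about 42% in these data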
# Target sequence (P07550 whole entry, looked up): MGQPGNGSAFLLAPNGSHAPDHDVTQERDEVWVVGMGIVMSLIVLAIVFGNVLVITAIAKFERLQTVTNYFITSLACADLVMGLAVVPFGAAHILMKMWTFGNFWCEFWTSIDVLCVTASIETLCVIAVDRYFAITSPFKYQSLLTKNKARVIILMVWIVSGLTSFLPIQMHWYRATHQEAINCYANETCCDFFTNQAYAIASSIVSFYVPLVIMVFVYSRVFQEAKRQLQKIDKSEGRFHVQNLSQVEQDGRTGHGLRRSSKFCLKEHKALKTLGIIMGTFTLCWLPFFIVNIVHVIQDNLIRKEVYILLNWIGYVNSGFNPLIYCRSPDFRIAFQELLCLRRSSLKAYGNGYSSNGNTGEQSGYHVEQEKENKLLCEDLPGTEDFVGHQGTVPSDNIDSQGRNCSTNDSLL
# NOD2 RIPK2 PPI = inhibitors of human NOD2-RIPK2 interaction; O43353; CHO BLA complementation NOD2-RIPK2, CCF4 ratio; inhibition, % at 4.98 µM; 0.38% of 360,000 active; AID 624267; in the data active means inhibition above about 21%;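 further: 0% = vehicle only and 100% = reference blocker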
# ABHD5 PLIN5 PPI = ABHD5-PLIN5 protein interaction inhibition; Q00G26+Q8WTS1; inhibition, % at 4 µM; AID 602281; Split G. princeps luciferase complementation, luminescence, 4 h; 0.78% of 360,000 active;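 active means inhibition above the mean inhibition across every tested compound plus 3 SD, cut at about 22% in these data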;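 further: 0% = DMSO only wells and the 100% control is not disclosed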
# TLR4 MyD88 comp = blocks binding of human TLR4 to MyD88 | inhibition, % at 8.4 µM | AID 861 | 0.18% of 200,000 active | O00206+Q99836 | HeLa CL3-4 TLR4/MyD88 BLA complementation, FRET ratio; in the data active means inhibition above about 25%;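 further: 0% = vehicle and 100% = reference inhibitor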
# ABHD5-PLIN5 conf = confirmation of human ABHD5-PLIN5 interaction inhibitors. inhibition, % at 4 µM. shares compounds with ABHD5 PLIN5 PPI. AID 651612. 67% of 2,200 active. biochemical ABHD5-PLIN5 interaction, luminescence; in the data active means inhibition above about 23%;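 further: 0% = DMSO vehicle wells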
# HNF4 split-luc = active in HNF4 split-luciferase counter-screen for ABHD5-PLIN5 inhibitors | shares compounds with ABHD5 PLIN5 PPI | HNF4 dimerization, luminescence, biochemical | inhibition, % at 4 µM | 77% of 2,200 active | AID 651674;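 active means mean inhibition across replicate wells exceeding the computed hit threshold, cut at about 13% in these data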;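 further: light from luciferase halves that rejoin when HNF4 fusion proteins dimerize; 0% = DMSO only wells and the 100% control is not given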
# * = called active by the depositor; · = not tested or not shown. The list is not random: actives were taken first. Their share in the collection is about 1.5%.
SMILES,TLR9-MyD88 inh,NTR1 agonist,Beta2AR agonist,NOD2 RIPK2 PPI,ABHD5 PLIN5 PPI,TLR4 MyD88 comp,ABHD5-PLIN5 conf,HNF4 split-luc
CC(C)c1ccc(C2C3=C(CC(C)(C)CC3=O)NC3=C2C(=O)c2ccccc23)cc1 (centres undefined),1.8,2.9,23.5,4.5,29.3*,-0.9,42.5*,62.7*
COc1cc(/C=C2\CC/C(=C\c3cc(OC)c(O)c(OC)c3)C2=O)cc(OC)c1O,-9.0,5.4,11.6,2.6,32.0*,8.5,39.4*,39.1*
Cn1cc(-c2csc(C(C)(O)c3cccnc3)n2)cn1 (centres undefined),·,·,·,-14.4,4.5,·,·,·
CCOc1cc(/C=C2\CN(CC)C/C(=C\c3ccc(O)c(OCC)c3)C2=O)ccc1O,10.0,22.6,29.2,16.9,82.5*,·,94.0*,81.5*
CCCC(=O)Nc1nnc(S(=O)(=O)N(C)Cc2ccco2)s1,-8.5,-1.2,1.8,-2.1,41.4*,·,30.4*,55.7*
CC(=O)N(CCC(c1ccccc1)c1ccco1)Cc1cccs1 (centres undefined),-4.6,-0.9,-12.1,3.0,12.0,13.4,·,·
O=C(c1cc(-c2ccc(Cl)cc2)n(-c2ccc(Cl)c(Cl)c2)n1)N1CCOCC1,0.6,7.8,30.4,-2.3,-1.1,-12.7,·,·
CN(C)c1ccc(CNC(=O)C2(C)Cc3c(-c4cccc(C(N)=O)c4)ccnc3O2)cc1 (centres undefined),·,·,·,-8.6,3.1,·,·,·
C=CCn1c(SC(F)F)nc2scc(-c3ccco3)c2c1=O,1.7,4.3,5.3,-1.6,4.5,·,·,·
CN(C(=O)CN1C(=O)S/C(=C\c2ccc(F)cc2)C1=O)C1CCS(=O)(=O)C1 (centres undefined),2.0,1.6,4.9,0.6,0.7,·,·,·
CC(=O)CC(=O)NC1CCc2ccccc21 (centres undefined),-2.1,·,-11.0,-17.6,-0.5,·,·,·
CCOC(=O)c1c(-c2ccc(C)o2)csc1NC(=O)CN(C)CC(=O)Nc1ccc(C)cc1,-7.7,22.2,6.7,15.9,26.0*,1.6,18.0,53.2*
CCNc1nc(NC(C)C)nc(-c2ccncc2)n1,·,·,·,-6.6,1.8,·,·,·
COc1ccc(/C=C/C(=O)c2ccc(OC)cc2OC)c(OC)c1,-2.9,-0.9,-0.8,0.8,-2.7,-8.5,·,·
Nc1nnnn1/N=C/C(Br)=C/c1ccccc1,-2.2,7.8,15.5,20.7,28.3*,10.7,53.9*,51.1*
CCOC(=O)/C=C/C(=O)Nc1ccc(S(=O)(=O)Nc2c(C)cc(C)cc2C)cc1,-5.5,5.7,-5.0,-11.6,11.2,-7.5,·,·
CCOC(=O)c1c(NC(=O)/C=C/C(=O)O)sc(C)c1-c1ccc(C(C)(C)C)cc1,11.4,-0.1,16.4,-4.3,34.7*,4.8,71.3*,27.2*
Cc1ccc(F)c(S(=O)(=O)NC(=O)C2(C)CCN2C(=O)CC(c2ccccc2)c2ccccc2)c1 (centres undefined),·,·,·,1.1,-3.0,·,·,·
CCCCN(CCCC)C(=O)CSc1nnc(-c2cc(OC)c(OC)c(OC)c2)o1,-9.3,-0.4,7.0,1.8,-1.9,5.4,·,·
Cc1cc2nc(N3C(=O)CNC3=S)sc2cc1C,-5.1,5.7,1.1,2.9,4.7,-1.2,·,·
CC(=O)N(c1ccc2oc(=O)sc2c1)S(=O)(=O)c1ccc(C(=O)O)cc1,-1.5,0.9,3.2,-6.5,25.3*,·,-42.5,81.6*
CC(=O)C1=NN(c2ccccc2)C(c2cccs2)N1c1ccc(N(C)C)cc1 (centres undefined),-2.9,4.1,3.5,-3.6,-0.5,-10.0,·,·
CCOC(=O)C(NC(=O)c1cccc(Cl)c1)(Nc1sc2c(c1C(N)=O)CCC2)C(F)(F)F (centres undefined),3.0,6.3,-0.4,-9.1,-2.6,0.2,·,·
C=CCn1c(SCc2ccc3c(c2)OCO3)nc2scc(-c3ccco3)c2c1=O,-5.3,4.0,6.3,-1.6,35.8*,-16.0,17.0,9.9
Cc1cn([C@@H](CCCCNC(=O)OC(C)(C)C)C(=O)NCCCCCCCCCCC(=O)N2CCN(C(=O)OC(C)(C)C)CC2)nn1,-5.7,13.8,20.6,-0.6,23.9*,·,2.9,-10.3
COc1ccc(S(=O)(=O)CC(=O)c2cc3cc(Br)ccc3oc2=O)cc1,9.7,2.2,8.6,4.9,33.1*,·,69.8*,53.4*
Cn1c(=O)c2cc(NC(=S)NC3CC3)ccc2n1Cc1cccc(C(F)(F)F)c1,·,·,·,-0.9,-2.9,·,·,·
O=C(C=Cc1ccccc1)CC(c1ccccc1)N1CCOCC1 (centres undefined),-0.6,·,5.0,12.1,76.6*,·,99.6*,95.5*

# Screening results deposited in PubChem BioAssay by several laboratories.
